Compound activity: PubChem BioAssay, National Center for Advancing Translational Sciences (NCATS)
Hits are enriched below; roughly 12% of the tested compounds scored in any of these assays.
JMJD2A Tudor – JMJD2A Tudor domain (human) inhibition; AID 504339; Potency, µM (titrated, usually from 114 µM), without a hit: at the top dose activity change, negative = inhibition, hits mostly inhibitors; 4.4% of 390,000 active; AlphaScreen JMJD2A-Tudor / H3K4me3 peptide binding; O75164; note: % is set by controls: 0 for no effect and ±100 for the full control effect; nearly all actives have a fitted effect of over 50% in size
Target sequence (O75164 whole entry, looked up, the tested form may be a part): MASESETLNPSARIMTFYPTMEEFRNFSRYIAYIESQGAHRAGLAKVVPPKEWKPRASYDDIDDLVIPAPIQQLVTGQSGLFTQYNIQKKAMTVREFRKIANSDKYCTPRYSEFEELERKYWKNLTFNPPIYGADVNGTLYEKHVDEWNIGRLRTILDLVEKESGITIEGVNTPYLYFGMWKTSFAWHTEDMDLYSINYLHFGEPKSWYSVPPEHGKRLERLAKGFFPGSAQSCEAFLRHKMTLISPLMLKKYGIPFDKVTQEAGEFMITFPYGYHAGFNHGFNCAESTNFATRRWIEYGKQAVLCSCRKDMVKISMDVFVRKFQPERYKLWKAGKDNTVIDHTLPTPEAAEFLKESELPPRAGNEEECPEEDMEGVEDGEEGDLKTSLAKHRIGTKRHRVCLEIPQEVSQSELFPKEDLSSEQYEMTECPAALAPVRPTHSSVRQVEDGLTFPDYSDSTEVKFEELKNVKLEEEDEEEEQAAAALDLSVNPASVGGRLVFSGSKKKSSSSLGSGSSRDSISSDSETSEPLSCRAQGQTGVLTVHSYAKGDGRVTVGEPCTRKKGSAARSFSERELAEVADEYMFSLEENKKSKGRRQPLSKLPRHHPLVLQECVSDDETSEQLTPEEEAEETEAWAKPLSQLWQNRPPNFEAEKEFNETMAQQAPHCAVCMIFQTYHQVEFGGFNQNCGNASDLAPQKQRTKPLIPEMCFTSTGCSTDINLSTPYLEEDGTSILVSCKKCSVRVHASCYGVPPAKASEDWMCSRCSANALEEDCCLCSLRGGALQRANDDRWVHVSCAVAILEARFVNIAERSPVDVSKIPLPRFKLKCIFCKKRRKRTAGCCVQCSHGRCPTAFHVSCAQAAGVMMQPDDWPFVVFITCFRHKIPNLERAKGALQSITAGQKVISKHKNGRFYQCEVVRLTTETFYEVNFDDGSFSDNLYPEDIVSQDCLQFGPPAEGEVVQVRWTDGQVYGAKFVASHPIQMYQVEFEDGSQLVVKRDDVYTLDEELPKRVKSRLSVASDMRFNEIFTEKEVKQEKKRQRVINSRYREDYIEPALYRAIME
G9a block – G9a (human) methyltransferase inhibition; Potency, µM (titrated, usually from 102 µM), without a hit: top-dose activity, negative = inhibition, actives largely listed as inhibitors; Q96KQ7; G9a H3K9 monomethylation, AlphaScreen, 2 h; AID 504332; 8.8% of 350,000 active; note: % is set by controls: 0 for no effect and ±100 for the full control effect; nearly all actives have a fitted effect of over 75% in size
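AlphaScreen detection with an anti-monomethyl H3K9 antibody quantified product after a 2 h room-temperature reaction containing 500 nM biotinylated H3K9 peptide, 20 µM SAM and 20 nM enzyme, which had been preincubated 15 min with compound.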
L3MBTL1 block – inhibitors of human L3MBTL1. Q9Y468. AlphaScreen L3MBTL1–H3K9me1 peptide binding. Potency, µM (titrated, usually from 57.1 µM), inactives show at the highest dose activity, negative = inhibition, hits mostly inhibitors. 0.66% of 230,000 active; note: % is set by controls: 0 for no effect and ±100 for the full control effect; nearly all actives have a fitted effect of over 60% in size
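L3MBTL1 (50 nM) pre-complexed 30 min with biotinylated H3(1-15)K9me1 peptide (75 nM), then compounds added for 30 min at room temperature; AlphaScreen streptavidin donor/nickel chelate acceptor beads (10 ug/mL final) read after 30 min dark incubation.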
Sfp PPTase inh – Sfp phosphopantetheinyl transferase inhibition; AID 1490; 3.5% of 310,000 active; Biochemical Sfp PPTase activity, qHTS; Potency, µM, for inactives: largest response in the series, negative = inhibition, hits mostly inhibitors; Q9F4F7;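 note: the enzyme is Sfp with the accession as filed and its product quenches rhodamine fluorescence; 0% = enzyme reaction without inhibitor and -100% = no enzyme wells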
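Step 1, compound plus 15 nM Sfp-PPTase, 15 min, room temperature. Step 2, add rhodamine-CoA (5 uM) and BHQ-2-YbbR (12.5 uM). Step 3, read 525/598 nm fluorescence at 0 and 30 min.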
BAZ2B inh – inhibitors of human BAZ2B bromodomain; Potency, µM (doses to about 114 µM), for inactives: at the top dose activity change, negative = inhibition, hits mostly inhibitors; 4.4% of 360,000 active; AID 504333; Q9UIF8; AlphaScreen BAZ2B-H3K14Ac peptide displacement; note: % is set by controls: 0 for no effect and ±100 for the full control effect; nearly all actives have a fitted effect of over 60% in size
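Complex of BAZ2B and biotin-H3K14Ac (50 nM apiece) forms over 30 min at RT, then faces library compounds up to 110 uM for another 30 min; AlphaScreen beads added, 20 min dark incubation, luminescence read.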
HP1b binding inh – inhibitors of HP1-beta chromodomain binding to methylated histone tails | P83916 | AlphaScreen HP1-beta / biotin-H3K9me3 peptide binding | Potency, µM (top dose mostly 114 µM), inactives show top-dose activity change, negative = inhibition, usual class: inhibitors | 0.56% of 390,000 active | AID 540317; note: nearly all actives have a fitted effect of over 70% in size
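Compound inhibition of the preformed complex between 50 nM HP1-beta and 50 nM biotinylated H3K9me3 peptide was read by AlphaScreen. Buffer was PBS pH 7.4 with 0.01% Tween-20. Incubations ran 30 min at room temperature, with 10 ug/mL donor/acceptor beads.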
* hit, by the source's call; u = inconclusive; x = no result shown; [ ] = remark or other dose. Calls come from the whole dose curve; as a rule, active = well fitted curve in the direction sought with a large enough effect; inconclusive = small, poorly fitted or top-dose-only effect, or another doubt; inactive = no such curve, though single readings can be large; an effect the other way counts as inactive or inconclusive. Potency is the fitted concentration of half-maximal effect.

SMILES	JMJD2A Tudor	G9a block	L3MBTL1 block	Sfp PPTase inh	BAZ2B inh	HP1b binding inh
CCC(CC)C1C(C#N)=C(N)SC(N)=C1C#N	u	u	-15%	10%	-2%	55%
CC(C)c1ccc(S(=O)(=O)N2CCN(CC(=O)Nc3ccc(Cl)cc3F)CC2)cc1	-10%	-10%[12.7 µM]	3%	x	12%	38%
CCCCN(C(=O)CSc1nnc(Nc2ccccc2)s1)c1c(N)n(CCC)c(=O)[nH]c1=O	-13%	40µM*	x	3%	-5%	37%
CCCCc1ccc(Nc2nc(N3CCOCC3)nc(N3CCOCC3)n2)cc1	-14%	50µM*	x	-5%	-39%[57.1 µM]	38%
COc1ccc(-c2cn(-c3cccc(C)c3)c(=O)[nH]2)cc1OC	-23%	28µM*	x	-7%	u	20%
CCc1nnc(NC(=O)c2ccc(S(=O)(=O)N(CC(C)C)CC(C)C)cc2)o1	-8%	-30%[59 µM]	146%	15%	-5%	40%
CCC1Oc2ccccc2N(CC(=O)NCc2ccccc2)C1=O (centres undefined)	0%	-4%[59 µM]	x	x	2%	38%
O=C(Cc1ccc(Cl)cc1)NCCc1cnc[nH]1	-2%	-12%	x	7%	7%	19%
O=C(O)c1cc([N+](=O)[O-])ccc1NCc1ccccn1	79µM*	23%[2.33 µM]	-1%	x	79µM*	27%
COc1ccc(CC(=O)OCC(=O)Nc2ccc(N3CCOCC3)cc2)cc1	-16%	50µM*	-20%	10%	6%	16%
COc1ccccc1-n1ccnc1SCC(=O)NCC1CCCO1 (centres undefined)	8%	0%	x	11%	-3%[57.1 µM]	24%
Fc1ccc(NCc2cn3ccccc3n2)cc1	-34%	-37%[59 µM]	u	-11%	50µM*	16%
CC1CCC2C(=O)N(c3ccc(NC4CCN(Cc5ccccc5)CC4)c([N+](=O)[O-])c3)C(=O)C2C1 (centres undefined)	32µM*	40µM*	u	7%	35µM*	u
C=COC(=O)/C=C/C	x	x	x	16%	x	x
COc1ccc(Nc2nc(-c3sc(N)nc3C)cs2)cc1	50µM*	u	-18%	18µM*	14µM*	u
CCOc1ccc(C2c3c(oc4cc(C)c(C)cc4c3=O)C(=O)N2CCCN(C)C)cc1OC (centres undefined)	-18%	50µM*	0%	-15%	-5%	19%
CC(CC1C(C#N)=C(N)SC(N)=C1C#N)c1ccccc1 (centres undefined)	56µM*	10µM*	5%	7.9µM*	-23%	13%
CN(C)CCCNC(=O)CC(c1ccc(F)cc1)c1ccco1 (centres undefined)	-19%	27%	-2%	8%	12%	2%
C=CCNC(=O)CC1Nc2c3ccccc3nc(=S)n2C1=O (centres undefined)	0%	35µM*	2%	u	-22%	46%
CN(C)CCNC(=O)c1ccc(-n2c(-c3ccccc3)cc3c2CCCC3)cc1	-30%	-28%[59 µM]	x	x	u	12%
